Compounds without any hit were thinned out: in the full panel of roughly 83,000, 20% have a hit.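 A percent growth of 40 corresponds to 60% growth inhibition; 0 means no net growth; -100 means all cells died. Active threshold: below 10.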 Unmarked numbers belong to inactive results. The source made the active and inactive calls.
Test system: A498 renal
Experiment: NCI-60 one-dose screen, 48 h (100 = growth as untreated, 0 = no growth, -100 = all killed)
Conditions: 10 µM
Description: Growth inhibition of the A498 human tumor cell line is measured as a screen for anti-cancer activity. Cells are grown in 96 well plates and exposed to the test compound for 48 hours. Compounds are tested at a single concentration, which is 10^-5 M for most compounds. The reported endpoint is percent growth (GI% or GIPRCNT), where numbers from 0 - 100% represent growth inhibition, and numbers from -100% - 0 represent cell death. For example, a value of 40 represents 60% growth inhibition. A value of 0 means no net growth occurred over the course of the experiment. A value of -40 indicates 40% of cells at the beginning of the experiment died by the end of the experiment. A value of -100 means all cells are dead at the end of the experiment.
NCI-60 Human Tumor Cell Lines Screen was performed using the standard one-dose NCI protocol, which is described in more detail at https://dtp.cancer.gov/discovery_development/nci-60/default.htm.
Compounds with GIPRCNT values below 10 were considered active. Activity score was based on GIPRCNT using the following formula: […]
Score is 0 for GIPRCNT values of 100 or above, 50 for GIPRCNT values of 0, and 100 for GIPRCNT values of -100.

Structure (SMILES)	growth
C=CCc1cc(Nc2c3ccc(Cl)cc3nc3ccc(OC)cc23)cc(CN(CC)CC)c1O	20.6%
CC(C)(C)c1ccc(OCCCCCCN2CCNCC2)cc1	86.1%
CCOC(=O)c1c(Cl)c2c(n1Cc1cccc(OC)c1)-c1oncc1CC2	1.89% (active)
COc1cccc2c1O/C(=C\c1ccc([N+](=O)[O-])s1)C2=O	109%
O=c1oc2cc(OS(=O)(=O)C3CC3)ccc2c2c1CCCCCC2	63.8%
N#Cc1cnc2ccc(NCc3cnc[nH]3)cc2c1Nc1ccc(F)c(Cl)c1	52.4%
CCCCC(=O)N(c1ccc(Nc2c3ccccc3nc3cc([N+](=O)[O-])ccc23)cc1)S(C)(=O)=O	78.8%
Cc1cc(=O)oc2cc(OCc3cn(CC(O)CO)nn3)ccc12 (stereo not given)	-3.54% (active)
C#CCn1c(-c2cccc(OCCCCl)c2)nc2c1c(=O)n(C)c(=O)n2C	83.6%
COc1cccc(-c2nnc(COc3ccc(-c4nc5ccc(C)cc5[nH]4)cc3OC)o2)c1	71.3%
O=C(COc1ccc(-c2nc3ccccc3[nH]2)cc1)N=Nc1c(O)[nH]c2ccccc12	86.4%
CCN(CC)CCCOC(=O)Nc1ccccc1Cl	97.7%
Cc1cccc2c(Nc3ccc(NS(C)(=O)=O)cc3)c3ccc([N+](=O)[O-])cc3nc12	-11.2% (active)
FC(F)(F)c1ccc(-c2cnc(Cl)nc2NC2CCCCCC2)cc1	89.9%
c1ccc(OCCC[P+](c2ccccc2)(c2ccccc2)c2ccccc2)cc1	12.1%
CCOC(=O)c1c(C)n(-c2ccc(Cl)cc2)c2ccc(OC(=O)/C=C/c3ccccc3)cc12	68.7%
COc1ccc2oc(=O)cc(C(c3ccc[nH]3)c3ccc[nH]3)c2c1	-8.63% (active)
CCN(CCCNC(=O)Cc1cc(=O)oc2cc(N(C)C)ccc12)CCNc1ccnc2cc(Cl)ccc12	81.5%
CCC(O)c1ccc(Br)cc1NC(=O)c1cccc(Cl)c1 (stereo not given)	25.3%
O=C(O)c1cc(C(F)(F)F)cc(C(F)(F)F)c1	84.4%

Structure (SMILES)	growth
CCn1nc(-c2ccccn2)c2cccnc2c1=S	99.2%
CC(C)C[C@H](NC(=O)CCn1ccc2ccccc2c1=O)B(O)O	7.69% (active)
N#CC1C=Cc2c(ccc3ccccc23)N1C(=O)c1ccccc1 (stereo not given)	-7.88% (active)
COc1ccc(NC(=O)c2sc3nc4c(cc3c2N)C(O)CCC4)cc1 (stereo not given)	-8.3% (active)
CCOC(=O)c1cc2c(n1Cc1cc(OC)cc(OC)c1)-c1oncc1CC2	24.9%
COc1ccc(NC(=O)CCn2cnc3c(cc(-c4ccccc4)n3-c3ccccc3)c2=O)cc1	108%
CC(C)/C(=N/O)c1ccccc1	113%
CCN(CC)CC(O)Cc1ccc(OC)cc1 (stereo not given)	96.7%
O=C1c2cc(Cl)ccc2-c2c(O)cc(Cl)cc21	109%
O=C(O)CCCN1C(=O)NC2(C1=O)c1ccccc1-c1ccccc12	101%
Nc1nc(SCC#CCCl)c2[nH]cnc2n1	53.8%
COc1cc(Cn2c(-c3ccccc3)c(Cl)c3c2-c2oncc2CC3)cc(OC)c1	26.5%
O=S(=O)(NC1c2ccccc2Oc2ccccc21)c1ccccc1	92.2%
COc1ccc(-c2nnc(N3CCN(C(=O)CN4CCN(c5ccc(Cl)cc5)CC4)CC3)nc2-c2ccc(OC)cc2)cc1	73.7%
CCOC(=O)C(CCC1=NC(C)(C)CC(C)O1)C(=O)OCC (stereo not given)	106%
CC(=O)/C(=C\c1ccc(Cl)cc1)c1ccccc1	15.7%
CN(C)CCCN(Cc1ccccc1O)C(=S)Nc1ccc(Cl)cc1	77.5%
COc1ccc(-c2nnc(COc3ccc(NC(=O)Nc4cccc(C(F)(F)F)c4)cc3F)o2)cc1	27.3%
Cc1nc2sccn2c1-c1csc(Nc2cccc(Cl)c2C)n1	36.1%
CN(C1c2ccccc2Oc2ccccc21)S(=O)(=O)c1cc(Cl)ccc1Cl	20.9%

— PubChem BioAssay (NCI)
